The results in this text go back to PubChem BioAssay (Tox21).

A short description of assay [1]: Human pregnane X receptor (PXR) small molecule agonists, qHTS cell viability counter screen (AID 1346977). Further: nearly all actives have a fitted effect of over 50% in size. Summed up: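 PXR-Luc HepG2 cells (2,000/well, 5% charcoal-stripped FBS) preincubated 5 hr, then exposed to compounds 24 hr at 37 C. Viability read in the same wells by CellTiter-Fluor fluorescence, reagent added at 23 hr, 1 hr incubation.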
(In general: In qHTS, concentration-response curves come from the screen itself.)

A short description of assay [2]: Caspase-3/7 induction in HepG2 cells by small molecules, qHTS assay (AID 1346978). Further: nearly all actives have a fitted effect of over 15% in size. Summed up: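 Caspase-3/7 induction was measured by Caspase-Glo 3/7 luminescence (30 min, room temperature) after a 17 hr compound exposure of wild-type HepG2 cells seeded at 2,000 per well and pre-incubated 5 hr.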
A short description of assay [3]: Caspase-3/7 induction in CHO-K1 cells by small molecules, qHTS cell viability counter screen (AID 1346979). Further: nearly all actives have a fitted effect of over 35% in size. The method in brief:
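Wild-type CHO-K1 cells (1,500/well) treated with compound after 5 h plating; after 16 h at 37C, viability read as CellTiter-Fluor fluorescence following 1 h reagent incubation, in the same wells as the caspase read.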

A short description of assay [4]: Caspase-3/7 induction in CHO-K1 cells by small molecules, qHTS assay (AID 1346980). Further: nearly all actives have a fitted effect of over 15% in size. The method in brief:
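Luminescent Caspase-Glo 3/7 read (30min, room temperature) quantified apoptosis induction. Cells were wild-type CHO-K1, treated with compound for 17hr at 37 C and 5% CO2.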

Assay [5] can be described thus: Caspase-3/7 induction in HepG2 cells by small molecules, qHTS cell viability counter screen (AID 1346981). Further: series mostly up to about 92 µM; nearly all actives have a fitted effect of over 30% in size. Summed up:
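Counter screen for cytotoxicity: HepG2 exposed 16 hr to compounds, then CellTiter-Fluor viability signal (fluorescence, 1 hr reagent incubation).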

Assay [6] has as its target Nuclear receptor subfamily 1 group I member 2 (Homo sapiens) (UniProt O75469). The experiment in a line: Human pregnane X receptor (PXR) small molecule agonists, qHTS assay (AID 1346982). Further: nearly all actives have a fitted effect of over 35% in size. Further: potency means the concentration at half of the fitted maximal effect. Summed up: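 Luminescence (ONE-Glo, 30 min RT) after 24 hr compound exposure of PXR-Luc HepG2 cells; cells rested 5 hr post-plating in 5% charcoal-stripped FBS medium.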
In assay [7] the target is Cytochrome P450 2D6 (Homo sapiens) (UniProt P10635). The experiment in a line: Cytochrome P450 Family 2 Subfamily D Member 6 (CYP2D6) small molecule antagonists: luciferase reporter qHTS assay (AID 1671196). Further: nearly all actives have a fitted effect of over 50% in size. Further: potency means the concentration at half of the fitted maximal effect. The method in brief:
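Inhibition of CYP2D6 was gauged by loss of luminescence, since light produced tracks the luciferin generated from a proluciferin substrate. A 10 min room-temperature preincubation preceded 1 h NADPH-supported turnover.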
In general terms: A reporter such as luciferase makes a cellular process visible.

The target in assay [8] is Cytochrome P450 2C19 (Homo sapiens) (UniProt P33261). The experiment in a line: Cytochrome P450 Family 2 Subfamily C Member 19 (CYP2C19) small molecule antagonists: luciferase reporter qHTS assay (AID 1671197). Further: nearly all actives have a fitted effect of over 65% in size. Further: potency means the concentration at half of the fitted maximal effect. The method in brief: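 Inhibition of CYP2C19 was scored from loss of luminescence in a P450-Glo proluciferin substrate assay, NADPH-started and run 1 h at 37C, with ketoconazole as positive control.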

Assay [9] deals with Cytochrome P450 1A2 (Homo sapiens) (UniProt P05177). The experiment in a line: Cytochrome P450 Family 1 Subfamily A Member 2 (CYP1A2) small molecule antagonists: luciferase reporter qHTS assay (AID 1671199). Further: nearly all actives have a fitted effect of over 50% in size. Further: potency means the concentration at half of the fitted maximal effect. Summed up: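 Signal from luciferin formed by CYP1A2 from a proluciferin substrate is read as luminescence, expressed in relative luminescence units. Compounds sit with enzyme 10 min, NADPH-driven reaction runs 1 h, all at room temperature.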

Assay [10] deals with Voltage-gated inwardly rectifying potassium channel KCNH2 (Homo sapiens) (UniProt Q12809). The experiment in a line: Human Ether-a-go-go-Related Gene (hERG) channel small molecule antagonists: fluorescence cell-based qHTS assay (AID 1671200).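 Further: hERG-expressing U2OS cells given a thallium stimulus after FluxOR II dye loading; series mostly up to about 77 µM; nearly all actives have a fitted effect of over 50% in size.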 The method in brief:
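hERG-U2OS cells plated overnight at 37 C, loaded with FluxOR II dye 1 h at RT in dark; after 10 min, thallium stimulus added. Fluorescence (480/540 nm) read kinetically for 2 min at 1 s intervals.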
In general terms: Block of hERG is tested as a sign of cardiac risk.

Assay [11] deals with Cytochrome P450 3A4 (Homo sapiens) (UniProt P08684). The assay is described as follows: Cytochrome P450 Family 3 Subfamily A Member 4 (CYP3A4) small molecule antagonists: luciferase reporter qHTS assay (AID 1671201). The method in brief:
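P450-Glo CYP3A4 luminescent assay: compounds preincubated 10 min at room temperature with enzyme and proluciferin substrate, NADPH regeneration added, 1 h room-temperature reaction, stopped with luciferin detection reagent; luminescence read after 20 min. Ketoconazole positive control.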

The target of assay [12] is Cytochrome P450 2C9 (Homo sapiens) (UniProt P11712). The assay is described as follows: Cytochrome P450 Family 2 Subfamily C Member 9 (CYP2C9) small molecule antagonists: luciferase reporter qHTS assay (AID 1671198). Further: nearly all actives have a fitted effect of over 50% in size. Further: potency means the concentration at half of the fitted maximal effect. Summed up:
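Enzyme-substrate mix preincubated with compound 10 min at room temperature; reaction started with NADPH regeneration solution, 1 h 37C. Luminescent luciferin product read after 20 min detection reagent.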

Assay [13] deals with Nuclear receptor subfamily 1 group I member 2 (Rattus norvegicus) (UniProt Q9R1A7). The experiment in a line: Rat pregnane X receptor (rPXR) activation by small molecules, qHTS assay (AID 1346983). Further: potency means the concentration at half of the fitted maximal effect; nearly all actives have a fitted effect of over 20% in size. The settings on record: rPXR luciferase reporter cells, One-Glo luminescence, 24 h; max activation: active compounds read high. The method in brief:
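Luminescent readout (One-Glo luciferase, 30 min room temperature) followed 24 hr compound treatment at 37 C of rPXR cells plated 2,000 per well and preincubated 5hr; qHTS format with compounds delivered in DMSO.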

In assay [14] the target is Nuclear receptor subfamily 1 group I member 2 (Homo sapiens) (UniProt O75469). The experiment in a line: CYP3A4 induction through human pregnane X receptor (PXR) by small molecules, qHTS assay (AID 1346984). Further: nearly all actives have a fitted effect of over 40% in size. The method in brief:
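DPX-2 reporter cells; 24h cpd, 37C; Luciferin-IPA 3uM final x3h; One-Glo 30 min RT; lumi read.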

Assay [15] has the same target. The experiment in a line: Human pregnane X receptor (PXR) activation by small molecules, qHTS assay (AID 1346985). Further: nearly all actives have a fitted effect of over 40% in size. The method in brief:
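DPX-2 cells (HepG2 co-transfected with a PXR response element and a CYP3A4-promoter luciferase construct) were seeded at 2,000 per well, rested 5 hr at 37C, then exposed to DMSO-dissolved compounds for 24 hr. Activation was read as luciferase luminescence.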

A number with no mark means an inactive call. Records with an inconclusive call do not appear. The source made the active and inactive calls. The call rests on the fitted dose curve; in most records, active means well fitted curve in the direction sought with a large enough effect in the repeat runs; inconclusive means weak or mixed curves; inactive means no such curve, though single readings can be large; an effect the other way counts as inactive or inconclusive.

Voltage-gated inwardly rectifying potassium channel KCNH2 (Homo sapiens), sequence (Q12809 whole entry, looked up): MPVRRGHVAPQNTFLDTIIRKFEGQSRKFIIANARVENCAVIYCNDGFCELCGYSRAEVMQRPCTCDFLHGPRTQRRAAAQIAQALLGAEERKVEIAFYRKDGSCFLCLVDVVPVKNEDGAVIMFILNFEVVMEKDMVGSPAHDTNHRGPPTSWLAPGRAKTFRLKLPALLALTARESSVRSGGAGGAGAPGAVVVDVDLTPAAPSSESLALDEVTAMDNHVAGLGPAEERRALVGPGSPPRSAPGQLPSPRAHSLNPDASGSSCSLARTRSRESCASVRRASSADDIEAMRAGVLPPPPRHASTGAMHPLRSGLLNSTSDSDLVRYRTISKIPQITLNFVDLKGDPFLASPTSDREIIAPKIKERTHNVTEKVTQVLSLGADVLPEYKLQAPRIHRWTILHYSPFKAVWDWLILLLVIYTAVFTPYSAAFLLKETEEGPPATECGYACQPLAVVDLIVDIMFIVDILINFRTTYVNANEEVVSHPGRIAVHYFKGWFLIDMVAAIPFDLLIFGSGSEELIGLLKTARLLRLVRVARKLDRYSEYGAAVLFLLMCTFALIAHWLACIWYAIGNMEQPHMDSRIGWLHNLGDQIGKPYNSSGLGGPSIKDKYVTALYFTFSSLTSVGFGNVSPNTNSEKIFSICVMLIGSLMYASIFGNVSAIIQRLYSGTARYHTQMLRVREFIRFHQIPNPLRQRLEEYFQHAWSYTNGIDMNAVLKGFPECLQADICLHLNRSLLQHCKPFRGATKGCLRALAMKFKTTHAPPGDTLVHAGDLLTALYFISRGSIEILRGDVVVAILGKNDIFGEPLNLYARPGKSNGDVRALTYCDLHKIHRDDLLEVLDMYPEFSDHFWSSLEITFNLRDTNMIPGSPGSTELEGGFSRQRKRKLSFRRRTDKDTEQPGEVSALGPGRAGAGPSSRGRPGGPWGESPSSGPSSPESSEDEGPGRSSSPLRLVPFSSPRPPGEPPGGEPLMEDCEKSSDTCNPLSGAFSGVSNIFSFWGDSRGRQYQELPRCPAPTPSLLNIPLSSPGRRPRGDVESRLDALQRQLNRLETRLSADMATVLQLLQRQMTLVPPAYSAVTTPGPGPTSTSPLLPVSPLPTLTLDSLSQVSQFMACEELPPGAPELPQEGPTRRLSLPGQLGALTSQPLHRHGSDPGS
Nuclear receptor subfamily 1 group I member 2 (Homo sapiens), sequence (O75469 whole entry, looked up): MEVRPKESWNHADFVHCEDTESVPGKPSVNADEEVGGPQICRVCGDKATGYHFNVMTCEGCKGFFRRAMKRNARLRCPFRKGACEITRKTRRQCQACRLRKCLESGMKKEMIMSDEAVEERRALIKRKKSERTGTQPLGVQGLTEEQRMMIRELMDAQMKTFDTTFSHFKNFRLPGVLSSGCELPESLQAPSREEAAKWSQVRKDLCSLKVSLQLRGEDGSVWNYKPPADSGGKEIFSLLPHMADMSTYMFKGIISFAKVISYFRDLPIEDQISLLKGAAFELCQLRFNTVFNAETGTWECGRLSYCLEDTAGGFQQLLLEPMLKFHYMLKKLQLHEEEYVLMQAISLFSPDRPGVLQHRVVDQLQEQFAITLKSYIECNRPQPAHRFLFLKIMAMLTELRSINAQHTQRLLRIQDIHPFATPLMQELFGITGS
Cytochrome P450 2C19 (Homo sapiens), sequence (P33261 whole entry, looked up): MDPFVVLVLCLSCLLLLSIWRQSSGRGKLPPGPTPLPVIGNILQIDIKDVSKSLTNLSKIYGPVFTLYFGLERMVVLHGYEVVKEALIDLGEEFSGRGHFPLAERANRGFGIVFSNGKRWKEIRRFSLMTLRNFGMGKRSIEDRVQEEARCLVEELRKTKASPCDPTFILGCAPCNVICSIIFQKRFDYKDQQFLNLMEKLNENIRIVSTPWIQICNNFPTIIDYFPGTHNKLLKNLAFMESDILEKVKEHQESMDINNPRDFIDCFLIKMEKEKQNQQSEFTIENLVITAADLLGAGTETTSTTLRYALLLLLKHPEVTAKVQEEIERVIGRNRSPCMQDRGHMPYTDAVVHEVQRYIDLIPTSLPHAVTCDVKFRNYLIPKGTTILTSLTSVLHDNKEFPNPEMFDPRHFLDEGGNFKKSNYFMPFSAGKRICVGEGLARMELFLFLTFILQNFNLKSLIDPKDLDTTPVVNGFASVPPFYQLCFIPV
Cytochrome P450 2C9 (Homo sapiens), sequence (P11712 whole entry, looked up): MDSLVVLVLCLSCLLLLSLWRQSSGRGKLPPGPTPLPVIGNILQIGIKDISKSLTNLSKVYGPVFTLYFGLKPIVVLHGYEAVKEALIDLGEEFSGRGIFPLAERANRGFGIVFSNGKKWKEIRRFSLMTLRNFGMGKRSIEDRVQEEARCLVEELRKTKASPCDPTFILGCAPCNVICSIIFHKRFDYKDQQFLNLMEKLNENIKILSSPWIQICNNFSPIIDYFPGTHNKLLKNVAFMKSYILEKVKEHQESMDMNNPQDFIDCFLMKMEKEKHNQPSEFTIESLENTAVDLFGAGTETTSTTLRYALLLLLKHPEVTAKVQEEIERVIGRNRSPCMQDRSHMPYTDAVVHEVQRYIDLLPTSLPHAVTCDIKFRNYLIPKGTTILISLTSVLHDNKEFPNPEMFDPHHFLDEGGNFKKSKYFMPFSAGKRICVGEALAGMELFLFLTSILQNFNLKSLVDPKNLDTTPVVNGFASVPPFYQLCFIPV
Cytochrome P450 1A2 (Homo sapiens), sequence (P05177 whole entry, looked up): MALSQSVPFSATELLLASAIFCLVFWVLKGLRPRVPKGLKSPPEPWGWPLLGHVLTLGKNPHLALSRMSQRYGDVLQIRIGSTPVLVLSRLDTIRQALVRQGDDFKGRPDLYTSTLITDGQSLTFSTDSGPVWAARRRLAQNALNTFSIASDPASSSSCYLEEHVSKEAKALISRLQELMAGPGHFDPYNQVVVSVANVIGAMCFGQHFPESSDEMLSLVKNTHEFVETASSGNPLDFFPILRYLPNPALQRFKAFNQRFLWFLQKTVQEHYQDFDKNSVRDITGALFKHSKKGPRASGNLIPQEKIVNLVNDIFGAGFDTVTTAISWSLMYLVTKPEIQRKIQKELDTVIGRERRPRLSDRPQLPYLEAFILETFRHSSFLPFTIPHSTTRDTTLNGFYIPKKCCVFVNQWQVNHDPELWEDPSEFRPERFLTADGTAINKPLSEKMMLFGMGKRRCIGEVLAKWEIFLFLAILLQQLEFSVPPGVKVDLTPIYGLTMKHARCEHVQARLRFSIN
Cytochrome P450 3A4 (Homo sapiens), sequence (P08684 whole entry, looked up): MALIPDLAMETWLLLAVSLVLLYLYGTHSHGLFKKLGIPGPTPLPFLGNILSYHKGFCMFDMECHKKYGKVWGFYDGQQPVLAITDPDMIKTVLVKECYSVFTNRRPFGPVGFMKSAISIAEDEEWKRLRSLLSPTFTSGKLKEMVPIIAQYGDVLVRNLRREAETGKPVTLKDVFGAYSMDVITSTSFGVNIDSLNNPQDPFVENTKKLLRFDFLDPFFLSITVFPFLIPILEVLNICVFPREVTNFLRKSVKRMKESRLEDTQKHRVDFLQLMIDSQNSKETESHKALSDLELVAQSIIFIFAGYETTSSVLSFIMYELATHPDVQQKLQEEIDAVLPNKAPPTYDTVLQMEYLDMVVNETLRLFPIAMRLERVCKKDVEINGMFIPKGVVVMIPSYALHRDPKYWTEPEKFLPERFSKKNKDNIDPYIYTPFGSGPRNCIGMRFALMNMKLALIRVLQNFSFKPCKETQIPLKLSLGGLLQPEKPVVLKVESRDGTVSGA
Cytochrome P450 2D6 (Homo sapiens), sequence (P10635 whole entry, looked up): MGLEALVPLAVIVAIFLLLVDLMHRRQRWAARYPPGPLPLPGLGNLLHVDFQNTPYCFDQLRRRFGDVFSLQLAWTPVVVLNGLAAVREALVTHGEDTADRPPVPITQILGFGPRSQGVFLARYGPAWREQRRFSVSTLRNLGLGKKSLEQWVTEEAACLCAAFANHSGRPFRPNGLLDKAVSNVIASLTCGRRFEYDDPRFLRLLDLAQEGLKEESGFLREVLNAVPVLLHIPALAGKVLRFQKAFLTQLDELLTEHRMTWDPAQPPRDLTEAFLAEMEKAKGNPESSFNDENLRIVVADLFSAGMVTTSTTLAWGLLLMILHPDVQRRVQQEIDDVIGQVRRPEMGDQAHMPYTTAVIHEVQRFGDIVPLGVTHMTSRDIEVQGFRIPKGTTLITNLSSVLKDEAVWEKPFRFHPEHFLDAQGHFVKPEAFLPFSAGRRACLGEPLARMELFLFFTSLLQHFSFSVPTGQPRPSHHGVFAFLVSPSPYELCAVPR
Nuclear receptor subfamily 1 group I member 2 (Rattus norvegicus), sequence (Q9R1A7 whole entry, looked up): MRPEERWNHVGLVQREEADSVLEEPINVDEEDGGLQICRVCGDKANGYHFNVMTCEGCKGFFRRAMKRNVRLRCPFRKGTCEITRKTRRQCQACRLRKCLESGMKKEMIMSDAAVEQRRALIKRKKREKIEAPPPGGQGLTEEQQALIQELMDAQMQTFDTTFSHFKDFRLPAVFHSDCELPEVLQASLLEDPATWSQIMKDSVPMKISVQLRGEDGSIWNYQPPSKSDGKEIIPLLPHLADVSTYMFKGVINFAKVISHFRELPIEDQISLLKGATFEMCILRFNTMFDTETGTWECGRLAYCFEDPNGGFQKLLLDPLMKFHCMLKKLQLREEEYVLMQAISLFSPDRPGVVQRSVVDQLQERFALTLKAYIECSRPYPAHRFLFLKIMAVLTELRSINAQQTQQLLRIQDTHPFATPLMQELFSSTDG

Consider `O=C(O)C(O)[C@H](O)[C@@H](O)[C@H](O)[C@H](O)CO` (stereo partly specified), for which the Potency entry in assay [1], in assay [3], in [6], in [10] and in [11] was “inactive” throughout. In addition, the compound was called inactive in [2], in assay [4] and in assay [5]. Further, the Potency in assay [7] is 64 µM (active); in [8] it was 40.4 µM (active); in assay [9], 40.4 µM (active).
As for `CCCC(C)CO` (stereo unspecified), the Potency entry in [1], in assay [3], in [6], in [8], in [12] and in [10] was “inactive” each time. In [11], the Potency result was “inactive”. Further, the result in assay [2], in assay [4] and in assay [5] was inactive. Moreover, the results for the Potency in assay [7] and in assay [9] were 79.7 µM (active) and 35.6 µM (active), respectively.
On to `COC(C(=O)O)c1ccccc1` (stereo unspecified), for which the Potency entry in [1], in assay [3], in assay [6], in [8], in [12] and in [9] was “inactive” throughout. In addition, the Potency result in assay [10] and in [11] was “inactive” in each case. The compound was called inactive in assay [2], in assay [4] and in [5].
Consider `C=C(C)[C@@H]1CCC2=CC(=O)C[C@@H](C)[C@]2(C)C1`, for which the Potency entry in assay [1], in assay [3], in [7], in assay [10] and in [11] was “inactive” in each case. Further, the result in assay [2], in [4] and in assay [5] was inactive. The Potency in [8] was 6.33 µM (active); in assay [12], 39.9 µM (active).
For the compound `C=C[Si](OC)(OC)OC`, the Potency entry in assay [1], in assay [3], in assay [6], in [7], in assay [8] and in assay [12] was “inactive” throughout. Further, the Potency result in assay [10] and in [11] was “inactive” in each case. Further, the call in assay [2], in [4] and in assay [5] was inactive.
Consider `CCCCc1ccc2cccc(S(=O)(=O)O)c2c1`, for which the Potency result in [1], in assay [3], in assay [6], in [7], in assay [8] and in [10] was “inactive” each time. Moreover, the Potency entry in assay [11] was “inactive”. The result in assay [2], in [4] and in assay [5] was inactive. Further, the Potency in assay [12] is 37.3 µM (active).
As for `COC(=O)CCCCCCCCC(=O)OC`, the Potency entry in [1], in [3], in assay [6], in assay [7], in [10] and in assay [11] was “inactive” each time. Besides, the compound was called inactive in [2], in assay [4] and in assay [5]. The Potency in assay [9] is 40.1 µM (active).
For `O=C(CCOCCOCCOCCOCCC(=O)Nc1c(I)cc(I)c(C(=O)O)c1I)Nc1c(I)cc(I)c(C(=O)O)c1I`, the Potency entry in [1], in assay [3], in assay [6], in assay [7], in assay [8] and in assay [12] was “inactive” throughout. The Potency result in [9], in [10] and in assay [11] was “inactive” each time. Further, the call in [2] and in [4] was inactive.
Regarding `CC(C)CCOC(=O)CC(C)C`, the Potency result in assay [1], in assay [3], in assay [6], in assay [7], in assay [8] and in [12] was “inactive” each time. The Potency result in assay [9], in [10] and in assay [11] was “inactive” throughout. For the same compound, the compound was classed as inactive in assay [2] and in [5].
As to `CC(C)c1ccc2oc3nc(N)c(C(=O)O)cc3c(=O)c2c1`, the Potency entry in [1], in assay [3], in assay [14], in assay [15] and in assay [10] was “inactive” each time. In addition, the outcome in assay [2] and in assay [5] was inactive. The Potency was 0.335 µM (active) in assay [6]; 4.47 µM (active) in assay [13]; 15.5 µM (active) in assay [7]; 15.5 µM (active) in [8]; 13.8 µM (active) in [12]; 17.4 µM (active) in assay [9].
